# Tests used:
# Assay in all cases: DAPPL (digital affinity profiling via proximity ligation, sequencing); 10 mM Tris-HCl pH 7.5, 50 mM NaCl, 1 mM DTT, 4% glycerol, room temperature, 30 min; GST-TFs on glutathione beads, 16-mer random dsDNA library, 0.1% formaldehyde crosslink after washing; high values mean tight binding
# [1] = target: T1, FLI1 (Homo sapiens, UniProt Q01543 1-452); conditions: protein: recombinant; tags: N-terminal GST; dsDNA, one strand shown
# T1 sequence: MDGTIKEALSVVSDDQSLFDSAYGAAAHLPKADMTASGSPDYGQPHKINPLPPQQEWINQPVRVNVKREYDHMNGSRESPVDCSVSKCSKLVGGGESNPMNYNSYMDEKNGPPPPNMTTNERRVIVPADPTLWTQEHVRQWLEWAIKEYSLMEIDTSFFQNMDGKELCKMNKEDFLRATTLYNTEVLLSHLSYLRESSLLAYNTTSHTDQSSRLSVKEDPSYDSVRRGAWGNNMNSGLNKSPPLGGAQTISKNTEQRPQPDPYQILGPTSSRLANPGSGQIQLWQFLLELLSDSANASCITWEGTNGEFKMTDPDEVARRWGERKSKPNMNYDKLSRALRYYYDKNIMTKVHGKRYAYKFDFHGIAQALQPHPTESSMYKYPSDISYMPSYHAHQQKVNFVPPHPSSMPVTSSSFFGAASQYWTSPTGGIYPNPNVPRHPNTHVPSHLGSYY
# In short: (§1)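 GST fusions of human transcription factors were expressed in yeast and captured with glutathione beads. Once given DNA barcodes and pooled alongside a tag-only sample, they were incubated for 30 min at room temperature with 200 nmole of a random double-stranded 16-mer DNA library in Tris/NaCl/DTT/glycerol buffer, then washed, crosslinked (0.1% formaldehyde), proximity-ligated, PCR-amplified and sequenced on an Illumina NextSeq500. The binding signal of each hexamer is its read frequency for a factor divided by its frequency for the tag-only sample.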
# [2] = target: T2, ELK1 (Homo sapiens, UniProt P19419 1-428); conditions: protein: recombinant; tags: N-terminal GST; dsDNA, one strand shown
# T2 sequence: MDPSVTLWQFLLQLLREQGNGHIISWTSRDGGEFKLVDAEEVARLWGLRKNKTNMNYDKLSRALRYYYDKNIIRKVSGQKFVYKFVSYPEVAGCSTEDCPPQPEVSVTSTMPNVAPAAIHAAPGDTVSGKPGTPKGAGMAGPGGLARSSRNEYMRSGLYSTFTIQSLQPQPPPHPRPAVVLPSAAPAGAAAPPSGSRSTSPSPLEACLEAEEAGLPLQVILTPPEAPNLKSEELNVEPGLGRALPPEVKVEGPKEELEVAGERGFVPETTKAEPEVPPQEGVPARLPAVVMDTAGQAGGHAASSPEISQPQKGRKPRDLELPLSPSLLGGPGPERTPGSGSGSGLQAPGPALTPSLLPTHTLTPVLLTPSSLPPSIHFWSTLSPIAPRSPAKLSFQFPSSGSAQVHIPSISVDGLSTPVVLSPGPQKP
# In short: as §1
# [3] = target: T3, GABPA (Homo sapiens, UniProt Q06546 1-454); conditions: protein: recombinant; tags: N-terminal GST; dsDNA, one strand shown
# T3 sequence: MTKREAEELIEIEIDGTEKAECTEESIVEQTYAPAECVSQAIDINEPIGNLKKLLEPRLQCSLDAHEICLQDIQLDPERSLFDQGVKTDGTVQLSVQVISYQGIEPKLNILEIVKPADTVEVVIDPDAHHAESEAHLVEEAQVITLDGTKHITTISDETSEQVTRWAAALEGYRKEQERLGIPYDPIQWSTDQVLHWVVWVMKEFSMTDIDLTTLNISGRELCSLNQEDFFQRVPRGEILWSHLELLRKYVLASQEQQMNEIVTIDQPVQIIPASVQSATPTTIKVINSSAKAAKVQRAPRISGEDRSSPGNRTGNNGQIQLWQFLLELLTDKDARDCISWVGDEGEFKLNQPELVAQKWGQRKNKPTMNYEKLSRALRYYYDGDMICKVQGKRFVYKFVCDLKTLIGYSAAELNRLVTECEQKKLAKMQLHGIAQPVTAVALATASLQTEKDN
# In short: as §1
# [4] = target: T4, ERG (Homo sapiens, UniProt P11308 1-479); conditions: protein: recombinant; tags: N-terminal GST; dsDNA, one strand shown
# T4 sequence: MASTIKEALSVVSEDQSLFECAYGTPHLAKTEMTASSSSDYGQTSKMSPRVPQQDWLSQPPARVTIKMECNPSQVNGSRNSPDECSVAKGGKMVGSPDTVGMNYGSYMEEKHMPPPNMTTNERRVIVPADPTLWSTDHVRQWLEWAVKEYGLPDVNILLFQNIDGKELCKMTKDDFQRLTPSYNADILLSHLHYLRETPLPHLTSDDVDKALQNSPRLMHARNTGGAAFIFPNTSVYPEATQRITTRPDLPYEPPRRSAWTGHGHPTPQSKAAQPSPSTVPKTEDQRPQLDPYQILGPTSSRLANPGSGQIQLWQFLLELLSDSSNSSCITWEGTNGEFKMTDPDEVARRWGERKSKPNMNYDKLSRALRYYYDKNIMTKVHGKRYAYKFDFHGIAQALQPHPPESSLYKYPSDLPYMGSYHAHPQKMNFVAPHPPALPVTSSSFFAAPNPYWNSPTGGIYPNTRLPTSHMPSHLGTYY
# In short: as §1
# [5] = target: ELF1 (Homo sapiens, UniProt P32519 1-619); conditions: protein: recombinant; tags: N-terminal GST; dsDNA, one strand shown
# In short: as §1
# [6] = target: T5, EHF (Homo sapiens, UniProt Q9NZC4 1-300); conditions: protein: recombinant; tags: N-terminal GST; dsDNA, one strand shown
# T5 sequence: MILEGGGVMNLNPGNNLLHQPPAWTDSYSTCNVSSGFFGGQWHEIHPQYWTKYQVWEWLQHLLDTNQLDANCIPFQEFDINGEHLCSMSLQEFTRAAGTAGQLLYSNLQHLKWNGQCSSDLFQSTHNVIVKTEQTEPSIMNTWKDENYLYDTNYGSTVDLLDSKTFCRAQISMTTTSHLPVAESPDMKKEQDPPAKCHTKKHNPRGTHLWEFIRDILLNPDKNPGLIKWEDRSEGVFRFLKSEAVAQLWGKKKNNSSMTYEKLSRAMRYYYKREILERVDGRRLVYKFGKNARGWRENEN
# In short: as §1
# [7] = target: SPI1 (Homo sapiens, UniProt P17947 1-270); conditions: protein: recombinant; tags: N-terminal GST; dsDNA, one strand shown
# In short: as §1
# [8] = target: SPIB (Homo sapiens, UniProt Q01892 1-262); conditions: protein: recombinant; tags: N-terminal GST; dsDNA, one strand shown
# In short: as §1
# [9] = target: T6, ELK3 (Homo sapiens, UniProt P41970 1-407); conditions: protein: recombinant; tags: N-terminal GST; dsDNA, one strand shown
# T6 sequence: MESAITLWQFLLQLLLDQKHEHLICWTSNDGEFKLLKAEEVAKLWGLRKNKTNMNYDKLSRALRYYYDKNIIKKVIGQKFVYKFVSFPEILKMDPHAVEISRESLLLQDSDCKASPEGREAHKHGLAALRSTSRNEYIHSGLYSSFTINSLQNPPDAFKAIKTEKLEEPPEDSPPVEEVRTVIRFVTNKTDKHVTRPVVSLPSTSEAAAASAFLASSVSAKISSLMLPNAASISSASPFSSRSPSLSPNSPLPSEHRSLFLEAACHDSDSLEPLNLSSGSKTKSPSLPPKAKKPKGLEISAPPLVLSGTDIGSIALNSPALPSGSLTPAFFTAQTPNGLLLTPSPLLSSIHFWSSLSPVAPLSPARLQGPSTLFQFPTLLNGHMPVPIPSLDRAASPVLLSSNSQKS
# In short: as §1
# [10] = target: T7, FEV (Homo sapiens, UniProt Q99581 1-238); conditions: protein: recombinant; tags: N-terminal GST; dsDNA, one strand shown
# T7 sequence: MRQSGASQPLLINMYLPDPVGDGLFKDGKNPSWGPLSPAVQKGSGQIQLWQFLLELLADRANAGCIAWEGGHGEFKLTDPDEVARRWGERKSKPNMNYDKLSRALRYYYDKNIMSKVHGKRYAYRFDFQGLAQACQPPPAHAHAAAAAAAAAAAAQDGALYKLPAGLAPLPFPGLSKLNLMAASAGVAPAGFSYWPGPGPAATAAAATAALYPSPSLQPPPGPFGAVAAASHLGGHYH
# In short: as §1
# [11] = target: ETV5 (Homo sapiens, UniProt P41161 1-510); conditions: protein: recombinant; tags: N-terminal GST; dsDNA, one strand shown
# In short: as §1
# [12] = target: HSF1 (Homo sapiens, UniProt Q00613 1-529); conditions: protein: recombinant; tags: N-terminal GST; chain copies: 3; dsDNA, one strand shown
# In short: as §1
# [13] = target: T8, SPIC (Homo sapiens, UniProt Q8N5J4 1-248); conditions: protein: recombinant; tags: N-terminal GST; dsDNA, one strand shown
# T8 sequence: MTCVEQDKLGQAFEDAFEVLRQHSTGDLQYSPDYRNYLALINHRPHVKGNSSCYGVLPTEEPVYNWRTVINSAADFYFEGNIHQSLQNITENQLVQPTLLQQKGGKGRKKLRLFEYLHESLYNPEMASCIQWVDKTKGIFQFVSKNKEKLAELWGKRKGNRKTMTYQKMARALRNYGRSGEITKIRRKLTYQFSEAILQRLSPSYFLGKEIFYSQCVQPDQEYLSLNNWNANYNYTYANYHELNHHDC
# In short: as §1
# [14] = target: ELF4 (Homo sapiens, UniProt Q99607 1-663); conditions: protein: recombinant; tags: N-terminal GST; dsDNA, one strand shown
# In short: as §1
# [15] = target: T9, ELK4 (Homo sapiens, UniProt P28324-2 1-405); conditions: protein: recombinant; tags: N-terminal GST; dsDNA, one strand shown
# T9 sequence: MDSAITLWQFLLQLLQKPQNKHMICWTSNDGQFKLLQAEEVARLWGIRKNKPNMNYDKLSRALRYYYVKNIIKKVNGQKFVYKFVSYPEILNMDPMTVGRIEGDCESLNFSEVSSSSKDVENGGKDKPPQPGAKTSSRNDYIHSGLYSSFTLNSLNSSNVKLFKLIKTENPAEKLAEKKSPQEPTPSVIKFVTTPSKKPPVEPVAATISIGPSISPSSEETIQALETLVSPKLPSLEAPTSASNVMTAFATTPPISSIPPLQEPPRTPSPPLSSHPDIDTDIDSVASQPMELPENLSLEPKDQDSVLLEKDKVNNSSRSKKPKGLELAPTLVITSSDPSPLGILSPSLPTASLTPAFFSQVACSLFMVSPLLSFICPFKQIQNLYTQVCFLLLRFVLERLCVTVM
# In short: as §1
# [16] = target: T10, ETV2 (Homo sapiens, UniProt O00321 1-342); conditions: protein: recombinant; tags: N-terminal GST; dsDNA, one strand shown
# T10 sequence: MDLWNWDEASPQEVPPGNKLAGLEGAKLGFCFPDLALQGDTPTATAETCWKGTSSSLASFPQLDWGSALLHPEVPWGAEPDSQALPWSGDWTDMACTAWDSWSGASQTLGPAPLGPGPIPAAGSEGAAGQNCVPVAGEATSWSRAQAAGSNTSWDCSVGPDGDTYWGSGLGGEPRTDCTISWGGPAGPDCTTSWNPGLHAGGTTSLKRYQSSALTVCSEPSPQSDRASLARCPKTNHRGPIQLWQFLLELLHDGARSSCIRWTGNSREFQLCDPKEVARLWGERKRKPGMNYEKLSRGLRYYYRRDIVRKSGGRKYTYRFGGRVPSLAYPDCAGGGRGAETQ
# In short: as §1
# [17] = target: T11, ELF3 (Homo sapiens, UniProt P78545 1-371); conditions: protein: recombinant; tags: N-terminal GST; dsDNA, one strand shown
# T11 sequence: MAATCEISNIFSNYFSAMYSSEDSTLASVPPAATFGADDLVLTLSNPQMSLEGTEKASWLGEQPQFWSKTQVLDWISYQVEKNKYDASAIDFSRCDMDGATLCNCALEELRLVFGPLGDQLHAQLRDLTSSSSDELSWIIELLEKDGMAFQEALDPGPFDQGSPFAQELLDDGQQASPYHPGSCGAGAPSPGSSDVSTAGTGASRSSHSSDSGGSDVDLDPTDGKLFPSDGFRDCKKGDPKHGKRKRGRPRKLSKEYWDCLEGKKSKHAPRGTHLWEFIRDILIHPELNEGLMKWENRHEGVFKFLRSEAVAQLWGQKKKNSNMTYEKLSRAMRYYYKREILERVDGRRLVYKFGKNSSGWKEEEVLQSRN
# In short: as §1
# [18] = target: CRX (Homo sapiens, UniProt O43186 1-299); conditions: protein: recombinant; tags: N-terminal GST; dsDNA, one strand shown
# In short: as §1
# [19] = target: ETV1 (Homo sapiens, UniProt P50549 1-477); conditions: protein: recombinant; tags: N-terminal GST; dsDNA, one strand shown
# In short: as §1
# SPIB, sequence (Q01892 whole entry): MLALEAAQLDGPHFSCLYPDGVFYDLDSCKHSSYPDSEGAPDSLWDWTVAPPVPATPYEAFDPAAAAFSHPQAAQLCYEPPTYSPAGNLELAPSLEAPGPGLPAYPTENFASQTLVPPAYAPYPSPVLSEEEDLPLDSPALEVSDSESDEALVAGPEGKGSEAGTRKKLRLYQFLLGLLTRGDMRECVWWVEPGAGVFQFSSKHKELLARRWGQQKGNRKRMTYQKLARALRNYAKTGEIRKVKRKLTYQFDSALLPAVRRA
# HSF1, sequence (Q00613 whole entry): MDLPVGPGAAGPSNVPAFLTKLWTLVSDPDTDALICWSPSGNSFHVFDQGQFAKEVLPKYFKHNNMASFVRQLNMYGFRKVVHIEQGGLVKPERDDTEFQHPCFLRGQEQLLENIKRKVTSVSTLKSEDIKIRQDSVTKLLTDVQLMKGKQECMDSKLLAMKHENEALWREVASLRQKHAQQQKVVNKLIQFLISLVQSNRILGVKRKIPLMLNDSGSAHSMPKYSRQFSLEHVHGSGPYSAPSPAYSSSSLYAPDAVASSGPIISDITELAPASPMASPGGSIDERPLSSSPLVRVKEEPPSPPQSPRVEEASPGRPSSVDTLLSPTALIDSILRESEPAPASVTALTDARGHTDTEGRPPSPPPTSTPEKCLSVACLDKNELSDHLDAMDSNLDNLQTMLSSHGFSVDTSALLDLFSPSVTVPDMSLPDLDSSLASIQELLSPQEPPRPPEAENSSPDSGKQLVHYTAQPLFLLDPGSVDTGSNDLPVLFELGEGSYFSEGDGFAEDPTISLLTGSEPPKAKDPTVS
# ELF4, sequence (Q99607 whole entry): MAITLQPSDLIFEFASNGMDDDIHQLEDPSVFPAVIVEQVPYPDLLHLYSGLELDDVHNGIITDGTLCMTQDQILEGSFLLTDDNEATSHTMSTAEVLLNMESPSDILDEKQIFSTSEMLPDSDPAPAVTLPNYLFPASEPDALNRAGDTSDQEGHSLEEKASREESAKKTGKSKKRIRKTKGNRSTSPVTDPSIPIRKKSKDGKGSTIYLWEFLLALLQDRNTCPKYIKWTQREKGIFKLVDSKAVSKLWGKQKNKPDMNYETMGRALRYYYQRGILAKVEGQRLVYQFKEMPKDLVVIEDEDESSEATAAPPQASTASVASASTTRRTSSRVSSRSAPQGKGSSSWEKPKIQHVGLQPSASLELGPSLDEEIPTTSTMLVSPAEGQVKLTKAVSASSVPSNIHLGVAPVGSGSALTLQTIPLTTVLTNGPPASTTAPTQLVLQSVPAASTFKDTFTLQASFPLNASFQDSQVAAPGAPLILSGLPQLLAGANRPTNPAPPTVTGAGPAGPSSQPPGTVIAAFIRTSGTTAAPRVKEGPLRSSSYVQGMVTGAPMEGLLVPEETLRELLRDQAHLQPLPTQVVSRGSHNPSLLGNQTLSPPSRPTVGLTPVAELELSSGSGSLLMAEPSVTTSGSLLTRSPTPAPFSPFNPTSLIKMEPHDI
# ETV5, sequence (P41161 whole entry): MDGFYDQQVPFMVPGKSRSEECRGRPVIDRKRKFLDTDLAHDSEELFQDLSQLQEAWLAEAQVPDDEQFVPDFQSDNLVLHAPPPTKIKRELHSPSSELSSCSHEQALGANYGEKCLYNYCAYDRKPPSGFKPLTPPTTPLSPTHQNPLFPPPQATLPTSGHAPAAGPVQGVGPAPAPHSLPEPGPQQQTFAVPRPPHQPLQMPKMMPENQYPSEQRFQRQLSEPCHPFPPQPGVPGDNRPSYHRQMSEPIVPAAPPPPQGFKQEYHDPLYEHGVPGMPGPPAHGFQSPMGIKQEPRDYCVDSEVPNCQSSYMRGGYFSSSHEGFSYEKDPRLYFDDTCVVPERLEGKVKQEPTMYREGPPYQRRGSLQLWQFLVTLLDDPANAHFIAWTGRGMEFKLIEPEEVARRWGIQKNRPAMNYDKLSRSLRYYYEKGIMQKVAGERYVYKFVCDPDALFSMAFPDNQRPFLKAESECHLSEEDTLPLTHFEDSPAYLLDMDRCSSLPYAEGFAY
# CRX, sequence (O43186 whole entry): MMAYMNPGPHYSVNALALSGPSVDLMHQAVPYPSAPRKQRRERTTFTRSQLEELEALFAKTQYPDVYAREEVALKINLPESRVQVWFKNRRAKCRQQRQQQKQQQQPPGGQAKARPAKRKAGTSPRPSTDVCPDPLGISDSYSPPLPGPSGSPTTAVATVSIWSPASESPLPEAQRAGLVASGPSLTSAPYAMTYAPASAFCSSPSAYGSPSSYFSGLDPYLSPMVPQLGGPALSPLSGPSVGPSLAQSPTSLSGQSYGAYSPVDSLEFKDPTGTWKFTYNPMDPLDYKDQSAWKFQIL
# ELF1, sequence (P32519 whole entry): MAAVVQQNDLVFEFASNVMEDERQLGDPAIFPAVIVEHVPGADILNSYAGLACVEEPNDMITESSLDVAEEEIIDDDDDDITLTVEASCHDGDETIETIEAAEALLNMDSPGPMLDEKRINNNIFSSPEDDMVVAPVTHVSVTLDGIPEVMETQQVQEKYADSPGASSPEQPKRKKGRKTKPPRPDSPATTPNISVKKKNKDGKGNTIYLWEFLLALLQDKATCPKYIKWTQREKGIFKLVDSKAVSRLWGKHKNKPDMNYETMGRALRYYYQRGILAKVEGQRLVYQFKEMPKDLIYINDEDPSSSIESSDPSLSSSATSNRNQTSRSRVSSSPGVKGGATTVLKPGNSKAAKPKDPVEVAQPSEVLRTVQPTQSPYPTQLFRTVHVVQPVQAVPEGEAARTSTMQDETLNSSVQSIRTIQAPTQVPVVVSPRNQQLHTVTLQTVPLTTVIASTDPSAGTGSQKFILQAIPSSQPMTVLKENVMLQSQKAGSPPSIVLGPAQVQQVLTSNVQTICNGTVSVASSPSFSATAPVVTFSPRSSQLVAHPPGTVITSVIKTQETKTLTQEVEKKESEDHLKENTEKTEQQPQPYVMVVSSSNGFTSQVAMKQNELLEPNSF
# ETV1, sequence (P50549 whole entry): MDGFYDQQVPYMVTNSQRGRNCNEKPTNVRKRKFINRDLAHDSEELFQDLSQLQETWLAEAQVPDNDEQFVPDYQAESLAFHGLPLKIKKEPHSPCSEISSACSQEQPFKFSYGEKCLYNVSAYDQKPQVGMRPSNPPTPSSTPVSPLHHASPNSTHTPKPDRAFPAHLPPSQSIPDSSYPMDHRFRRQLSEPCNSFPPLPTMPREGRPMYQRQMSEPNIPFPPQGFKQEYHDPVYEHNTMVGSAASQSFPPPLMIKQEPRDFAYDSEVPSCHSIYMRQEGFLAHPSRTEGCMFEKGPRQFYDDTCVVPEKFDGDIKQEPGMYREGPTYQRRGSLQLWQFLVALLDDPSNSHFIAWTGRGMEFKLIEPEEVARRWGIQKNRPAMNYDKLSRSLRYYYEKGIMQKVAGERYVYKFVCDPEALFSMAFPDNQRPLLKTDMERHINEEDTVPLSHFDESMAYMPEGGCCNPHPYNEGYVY
sequence,measurement,setting,value
GCTCTC,binding signal,[1],"1.43 fold enrichment (6-mer frequency, TF over GST control)"
same,binding signal,[2],"1.5 fold enrichment (6-mer frequency, TF over GST control)"
same,binding signal,[3],"1.53 fold enrichment (6-mer frequency, TF over GST control)"
same,binding signal,[4],"1.42 fold enrichment (6-mer frequency, TF over GST control)"
same,binding signal,[5],"1.47 fold enrichment (6-mer frequency, TF over GST control)"
same,binding signal,[6],"1.34 fold enrichment (6-mer frequency, TF over GST control)"
same,binding signal,[7],"1.35 fold enrichment (6-mer frequency, TF over GST control)"
same,binding signal,[8],"1.29 fold enrichment (6-mer frequency, TF over GST control)"
same,binding signal,[9],"1.46 fold enrichment (6-mer frequency, TF over GST control)"
same,binding signal,[10],"1.47 fold enrichment (6-mer frequency, TF over GST control)"
same,binding signal,[11],"1.28 fold enrichment (6-mer frequency, TF over GST control)"
same,binding signal,[12],"1.42 fold enrichment (6-mer frequency, TF over GST control)"
same,binding signal,[13],"1.33 fold enrichment (6-mer frequency, TF over GST control)"
same,binding signal,[14],"1.45 fold enrichment (6-mer frequency, TF over GST control)"
same,binding signal,[15],"1.56 fold enrichment (6-mer frequency, TF over GST control)"
same,binding signal,[16],"1.61 fold enrichment (6-mer frequency, TF over GST control)"
same,binding signal,[17],"1.35 fold enrichment (6-mer frequency, TF over GST control)"
same,binding signal,[18],"1.24 fold enrichment (6-mer frequency, TF over GST control)"
same,binding signal,[19],"1.57 fold enrichment (6-mer frequency, TF over GST control)"
